Assay results: PubChem BioAssay AID624117 (National Center for Advancing Translational Sciences (NCATS), 2012)
Records with an inconclusive call do not appear. Unmarked numbers belong to inactive results. The call rests on the fitted dose curve; in most records, active means well fitted curve in the direction sought with a large enough effect; inconclusive means small, poorly fitted or top-dose-only effect, or another doubt; inactive means no such curve, though single readings can be large or run the other way.

Test: qHTS Assay for Rab9 Promoter Activators: Hit Validation Using Renilla Luciferase Read-Out; further: % of control where 0% means no effect
Details: Huh7 NPC1 promoter Renilla luciferase reporter, 24 h; series mostly up to 76.9 µM; activation (negative = inhibition): at the top concentration
Source text: Niemann Pick Type C (NPC) is a rare neurodegenerative lipidosis that is characterized by lipid storage in the endosomal/lysosomal system. Treatment modalities for this devastating disease are currently non-existent due to the severe obstacles associated with accessing the central nervous system with proteins or genes. The majority of mutations causing NPC disease are missense mutations that are distributed throughout the length of the NPC1 protein, with the most prevalent being the I1061T allele. Although NPC1 mutant proteins may be functional, they are typically trapped in the ER due to misfolding. […] We have developed and optimized a cell based renilla luciferase reporter assay in 1536 well format for the identification of up-regulators of the mutant NPC1 promoter. This assay presents data on the validation of hits from the primary screen, which used a firefly luciferase read-out. NIH Chemical Genomics Center [NCGC] NIH Molecular Libraries Probe Production centers Network [MLPCN] MLPCN Grant: MH089375 Assay Submitter (PI): Yiannis A. Ioannou
Huh7 cells stably expressing NPC promoter-luciferase will be seeded at 1,500 cells/well in 5 uL in 1,536-well white opaque plates with 23 nL/well of compound in DMSO solution. The assay plates will be incubated at 37 deg C for 24 hours, after which 3 uL/well BriteLite plus luciferase detection reagent mixture (Perkin Elmer) will be added. Luminescence signal will be measured in a ViewLux plate reader (Perkin Elmer) after a 10 minute incubation at the room temperature.

Row | SMILES | activation (negative = inhibition) [%]
1 | O=CN1CCN(C(=O)c2ccccc2Cl)CC1 | -4.72
2 | CC(C)(C)NC(=S)NNC(=O)c1ccc2ncccc2c1 | -57.9
3 | Cc1nc(SCC(=O)NC(=O)NC(C)(C)C)nc(C)c1C | 0.143
4 | O=C(C[N+]1(CC#Cc2ccccc2)CCCCC1)c1ccccc1 | 5.82
5 | Cc1cccc(C)c1NC(=O)Nc1cccs1 | 19
6 | Cc1ccc2nc(NC(=O)CCn3cccc3)sc2c1 | -34.5
7 | Nc1nc(SCCO)[nH]c(=O)c1NC(=O)c1ccco1 | 10.2
8 | CC1CCc2sc(C(=O)NNC(=S)NC3CC3)cc2C1 (stereo not given) | -43.9
9 | Cc1[nH]n(-c2cccc3ccccc23)c(=O)c1/C=N/c1sc2c(c1C#N)CCC2 | -2.16
10 | Cc1ccc(C)c(Nc2cc(C)nc3ncnn23)c1 | -3.45
11 | COc1cccc(CNC(=O)CN(c2cc(C)cc(C)c2)S(=O)(=O)c2c(C)noc2C)c1 | 26.9
12 | COc1ccc(/C=C\C(=O)c2c(O)ccc3c(C)cc(=O)oc23)cc1OC | -59.8
13 | COc1ccc(NC(=O)CCCN2C(=O)C(c3ccccc3)Oc3cccnc32)cc1OC (stereo not given) | -6
14 | CCCCCCC(=O)Nc1ccc(C(=O)N/N=C/c2cccnc2)cc1 | 2.29
15 | COC(=O)c1cn(NC(=O)C2CCCCC2)c(=O)c2ccccc12 | -1.87
16 | COc1ccc(NC(=O)CN(C)C(=O)c2ccc(=O)[nH]c2)cc1 | 3.53
17 | CCC(=O)NC(=S)Nc1ccc(N2CCOCC2)cc1 | -0.702
18 | Cc1ccc(NC(=O)c2ncc(Cl)c(Cl)c2Cl)cc1C | -49.1
19 | CC1CCCN(C(=S)Nc2ccc(Nc3ccccc3)cc2)C1 (stereo not given) | 11.8
20 | Cc1ccc(NC(=O)c2c(O)c3ccccc3n(C)c2=O)nc1 | 10.5

Row | SMILES | activation (negative = inhibition) [%]
21 | O=C(CCCn1c(=O)oc2ccccc21)N1CCN(c2ccccn2)CC1 | -0.368
22 | O=C(CCNC(=O)c1ccc(Br)o1)NCc1ccc(Cl)cc1 | -2.1
23 | Cc1ccc(C#N)c(SCC(=O)Nc2nccs2)n1 | -0.351
24 | COc1ccccc1CNC(=O)COc1ccc(C)cc1 | 3.98
25 | Cc1nn(CCCC(=O)NCc2ccc(F)cc2)c(C)c1[N+](=O)[O-] | -2.28
26 | CCOCC(=O)Nc1c(C(=O)Nc2ccc3c(c2)OCCO3)oc2ccccc12 | -20.3
27 | Cc1c(C(O)CN2CCN(Cc3ccc4c(c3)OCO4)CC2)c2ccccc2n1C (stereo not given) | 11.6
28 | COc1ccc(-n2c(N)c(C(=O)NCc3ccco3)sc2=S)cc1 | -2.97
29 | COc1ccc(-n2cc(-c3ccc(Cl)cc3)[nH]c2=S)cc1 | -11.6
30 | CC(=O)[C@@H]1[C@@H](C(=O)c2ccc(C)cc2)[C@]2(C(=O)Nc3ccccc32)[C@H]2C=Cc3cc(F)ccc3N12 | 2.81
31 | COc1ccc(C)cc1N(C(=O)CNC(=O)c1ccco1)C(C(=O)NC1CCCC1)c1cccnc1 (stereo not given) | 21.9
32 | CC(=O)Nc1ccc(NC(=O)COc2ncnc3ccccc23)cc1 | 5.67
33 | CCOC(=O)C1(Cc2cccc(Cl)c2)CCCN(C(=O)CCSC)C1 (stereo not given) | -4.4
34 | O=C(CCS(=O)(=O)c1ccccc1)Nc1ccc(-c2nc3ccccc3s2)cc1 | 1.79
35 | O=C(CCc1cccc(Cl)c1)NC1CCCN(Cc2ccccc2F)C1 (stereo not given) | -8.65
36 | O=C(CCN1C(=O)c2ccccc2C1=O)Nc1ccc(-c2nc3ccccc3s2)cc1 | -11.4
37 | C=CCn1c(C)nnc1SCC(=O)Nc1nccs1 | -1.57
38 | CCCc1cc(C(=O)Nc2ccccc2SC)no1 | 24.4
39 | O=C(c1cc2cc([N+](=O)[O-])ccc2oc1=O)n1cccn1 | -1.56
40 | COCCSc1ncnc2c1oc1nc3c(cc12)COC(C)(C)C3 | -6.48
